Only a selection was taken, and hits are over-represented in it overall.
NPSR antagonist: blocks cAMP signaling of the human neuropeptide S receptor. Potency, µM (top dose mostly 38.3 µM), most hits filed as inhibitors. CHO-NPSR cells, cAMP TR-FRET, antagonist mode. Q6W5P4. AID 1461. hit rate 1% among 220,000; further: nearly all actives have a fitted effect of over 50% in size
Target sequence (Q6W5P4 whole entry, looked up): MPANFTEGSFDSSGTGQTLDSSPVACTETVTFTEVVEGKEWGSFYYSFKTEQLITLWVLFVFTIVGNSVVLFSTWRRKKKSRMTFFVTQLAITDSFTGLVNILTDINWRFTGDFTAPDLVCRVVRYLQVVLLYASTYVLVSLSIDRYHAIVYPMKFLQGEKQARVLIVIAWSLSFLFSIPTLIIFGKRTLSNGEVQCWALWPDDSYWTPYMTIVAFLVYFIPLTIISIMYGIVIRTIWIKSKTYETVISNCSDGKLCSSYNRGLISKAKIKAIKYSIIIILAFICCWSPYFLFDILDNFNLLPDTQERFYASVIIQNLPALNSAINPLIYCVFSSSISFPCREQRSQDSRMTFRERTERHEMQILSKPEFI
ERK EGF inh: EGF-driven ERK pathway inhibition; HEK293-V1b, EGF-stimulated phospho-ERK AlphaScreen; Potency, µM (top dose mostly 11.5 µM), hits mostly inhibitors; hit rate 0.41% among 130,000; AID 1454; further: nearly all actives have a fitted effect of over 55% in size
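Concentration-response of compounds against EGF-driven ERK phosphorylation in V1b-expressing HEK293 cells; 30 min preincubation, 5 min EGF, AlphaScreen detection; Normalized to DMSO basal and 25 nM EGF.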
Hits are given with their value; i = inactive; ? = inconclusive; nt = no result shown. The call rests on the fitted dose curve; in most records, active means well fitted curve in the direction sought with a large enough effect; inconclusive means small, poorly fitted or top-dose-only effect, or another doubt; inactive means no such curve, though single readings can be large; an effect the other way counts as inactive or inconclusive.

SMILES	NPSR antagonist	ERK EGF inh
C=CCN1C(=O)/C(=C\C=C2\N(C)c3ccccc3C2(C)C)SC1=S	i	?
O=[N+]([O-])c1ccc2c(c1Nc1ccccc1)=NC1(CCCCC1)N=2	i	nt
c1ccc(CC2CCN(C3=Nc4cccc5cccc3c45)CC2)cc1	10µM	nt
CCN1C(=O)/C(=C2/C=Cc3ccccc3N2CC)SC1=S	i	16µM
CC(NC(=O)CSc1nnc(-c2cccc(S(=O)(=O)N3CCCCC3)c2)o1)C12CC3CC(CC(C3)C1)C2 (stereo not drawn)	10µM	nt
CC1=CC(C)(C)Nc2ccc(OC(=O)CN3C(=O)c4cccc5cccc(c45)C3=O)cc21	i	nt
CCn1nc([N+](=O)[O-])c(C(C#N)c2nc3ccccc3n2C)c(Cl)c1=O (stereo not drawn)	i	i
CCOC(=O)c1sc2nc(CC(=O)OC)nc(NCCN3CCOCC3)c2c1C	i	nt
CCN(CC)CCCNC1=C(Cl)C(=O)c2ccccc2C1=O	i	i
O=C(O)c1cc2c([nH]c1=O)CCCC2	i	nt
COCCn1c(=O)c(CCc2ccccc2)nc2cnc(Oc3cccc(Cl)c3)nc21	nt	i
O=C(O)[C@H]1CCCN(CCC=C(c2ccccc2)c2ccccc2)C1	nt	i
c1ccc(-c2cn(-c3ccccc3)c3[n+]2CCS3)cc1	i	i
Cc1cc(Br)c2nc3c(c(C(=O)O)c2c1)CCCCC3	1µM	nt
CC1=NOC(=O)/C1=C\c1ccc(-c2ccccc2Br)o1	10µM	i
CCOC(=O)C1C(=O)Nc2nc3ccccc3n2C1C(C)C (stereo not drawn)	i	nt
CC(c1ccccn1)N(Cc1ccco1)C(=S)Nc1cccc(F)c1 (stereo not drawn)	i	i
Cc1cc(C)c(Nc2cc(S(=O)(=O)O)c(N)c3c2C(=O)c2ccccc2C3=O)c(C)c1	5µM	22µM
COc1ccccc1N1CCN(C(=O)COc2ccc(S(=O)(=O)NC(C)(C)C)cc2)CC1	i	i
CCN(Cc1ccccc1)c1ccc(/C=N/NS(=O)(=O)c2ccc(C)c([N+](=O)[O-])c2)cc1	i	i
O=S(=O)(c1cccc(NC(=S)N2CCN(c3cccc(Cl)c3)CC2)c1)C(F)F	?	25µM
O=C1NC(=S)S/C1=C/c1ccc(N2CCOCC2)o1	13µM	i
Cc1c(-c2ccc(Br)cc2)nc2ccccn12	i	nt
COC(=O)c1ccc(COc2cccc(C)c2C)cc1	i	i
O=C1NC[C@H](Cc2ccccc2)N(CC2CCCCC2)C1=O	i	i
SMILES	NPSR antagonist	ERK EGF inh
COc1cccc(C(C(=O)NC2CCCCC2)N(CC2CCCO2)C(=O)CNC(=O)c2ccco2)c1 (stereo not drawn)	i	i
CC1=NN(c2ccccc2)C(=O)/C1=C/c1ccc[nH]1	i	18µM
CCOC(=O)N1CCC(N2C(=O)c3ccccc3C2Nc2ccc(S(=O)(=O)N(CC)CC)cc2)CC1 (stereo not drawn)	i	i
Cc1ccc(OCC(=O)NN2C(=O)c3ccccc3C2=O)cc1	i	i
CC(C)CC(NC(=O)c1ccc(Cl)cc1)C(=O)OCC(=O)c1ccc2c(c1)NC(=O)CO2 (stereo not drawn)	10µM	nt
COc1ccccc1-c1nnc(NC(=O)CSc2nncn2C)s1	i	i
N=C1S/C(=C\c2ccco2)C(=O)N1c1nccs1	6.3µM	i
CC1=NOC(=O)/C1=C\c1ccc(-c2ccc(Cl)c(C(=O)O)c2)o1	i	i
CC(C)C1NC(=O)[C@H](CCCCN)NC(=O)[C@@H](Cc2c[nH]c3ccccc23)NC(=O)[C@H](Cc2ccc(O)cc2)NC(=O)[C@H](C)N(C)C(=O)[C@H](Cc2ccccc2)NC1=O (stereo partly drawn)	i	i
O=C(Oc1c(CN2CCOCC2)cc(Cl)c2cccnc12)c1cccs1	?	i
CC1=CC(C)(C)Nc2ccc(OC(=O)CN3C(=O)c4ccccc4C3=O)cc21	7.9µM	i
CCN(CC)c1ccc(N=Nc2ncn[nH]2)cc1	i	i
Cc1ccc(S(=O)(=O)NC(C)(C)CN2CCC(Cc3ccccc3)CC2)cc1	i	?
c1cc2c3c(cccc3c1)C(N1CCOCC1)=N2	i	i
CC1=NN(c2ccccc2)C(=O)/C1=C\c1ccc(Br)s1	i	28µM
COc1cc(CNc2ccc(S(N)(=O)=O)cc2)ccc1OCC(=O)NC1CCCCC1	i	i
O=C(CSc1nnc(-c2ccccc2)o1)OCc1ccccc1	i	nt
Cc1ccc(C(=O)Nc2cccc(C(F)(F)F)c2)cc1NC(=O)c1csc(-c2ccncc2)n1	i	i
CCn1cc(C(=O)NCc2cccc(F)c2)c(=O)c2cc(F)c(N3CCN(C(=O)c4ccco4)CC3)cc21	10µM	nt
Cc1c2cc(O)c(=O)cc-2oc2cc(O)c(O)cc12	i	i
CC(C)OCCCNC1=C(Cl)C(=O)c2ccccc2C1=O	10µM	28µM
O=C(Oc1c(CN2CCOCC2)cc(Cl)c2cccnc12)c1ccc(F)cc1	5µM	nt
